Assay outcomes: PubChem BioAssay, National Center for Advancing Translational Sciences (NCATS)
Most compounds without a hit are left out; they make up all but 0.49% or so of the library.
Vif-A3F inh – inhibitors of Vif-A3F interaction; HeLa A3F-eYFP + Vif (tagged APOBEC3F with the HIV-1 protein that degrades it), YFP fluorescence increase; Potency, µM (top dose mostly 46.1 µM); actives 0.2% (n = 390,000); AID 602313; further: nearly all actives have a fitted effect of over 65% in size
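HeLa cells stably expressing A3F-eYFP plus Vif, plated and incubated overnight at 37 deg C, then exposed to compounds overnight at 37 deg C. Blocked degradation read as raised yellow fluorescence (Ex 488/Em 500-530).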
IDH1 R132H inh – blocks human mutant IDH1 R132H enzyme; O75874; IDH1-R132H enzyme, NADPH consumption, diaphorase/resazurin fluorescence; Potency, µM (highest dose often 76.6 µM), usual class: inhibitors; actives 0.093% (n = 390,000); further: nearly all actives have a fitted effect of over 65% in size
Target sequence (O75874 whole entry R132H, stated change not applied): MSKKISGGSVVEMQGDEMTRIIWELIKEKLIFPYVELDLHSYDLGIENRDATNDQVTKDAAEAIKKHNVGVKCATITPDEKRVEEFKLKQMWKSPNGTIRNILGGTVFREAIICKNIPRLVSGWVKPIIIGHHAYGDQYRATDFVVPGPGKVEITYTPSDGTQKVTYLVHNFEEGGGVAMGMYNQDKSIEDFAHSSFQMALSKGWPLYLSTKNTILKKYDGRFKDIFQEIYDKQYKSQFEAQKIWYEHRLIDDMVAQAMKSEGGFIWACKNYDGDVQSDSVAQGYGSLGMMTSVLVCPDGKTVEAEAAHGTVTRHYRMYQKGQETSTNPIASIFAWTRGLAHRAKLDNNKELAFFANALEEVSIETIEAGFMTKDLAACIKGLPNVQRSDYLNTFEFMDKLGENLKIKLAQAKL
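IDH1-R132H (0.5 ug/mL) preincubated 30 min with compound, then NADPH (0.016 mM) and alpha-KG (2 mM) added; 80 min at RT, pH 7.5. Remaining NADPH coupled via diaphorase/resazurin to fluorescence (540/590 nm); concentration-response curves normalized to no-enzyme control.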
Tb PGK inh – T. brucei PGK inhibition; P07378; PGK/GAPDH coupled, Kinase-Glo luminescence, 60 min; Potency, µM (highest dose often 57.5 µM), hits mostly inhibitors; actives 0.043% (n = 380,000); AID 602233; further: nearly all actives have a fitted effect of over 60% in size
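Luminescent ATP detection (Kinase-Glo Plus) follows a 60-minute room-temperature incubation, with wells lacking PGK as controls. Buffer: 100 mM TEA (pH 7.6), 5 mM MgCl2, 0.01% Tween-20. Coupling enzyme GAPDH (100 nM final) supplies unstable 1,3-BPG in-well.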
LDHA inh – inhibitors of human lactate dehydrogenase A; purified LDHA, NADH/diaphorase-resazurin fluorescence; hits give low values; activity change, % (values are at about 110 or 230 µM); actives 0.15% (n = 480,000); in the data active means activity change below about -30%; inconclusive means mostly about -25% to -30%
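Human LDH5 (2 nM) was incubated with 0.06 mM NADH and 0.2 mM pyruvate for 5 min at room temperature in Tris pH 7.4. Remaining NADH was coupled through diaphorase/resazurin, and resorufin fluorescence was read at 0 and 20 min.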
Pin1 inhibitor – blocks the human prolyl isomerase Pin1; Pin1 FP peptide displacement, HiFluor488, 10 min; Potency, µM (titrated, usually from 115 µM), usual class: inhibitors; Q13526; actives 0.009% (n = 390,000); active means well fitted inhibition curve with a large enough effect in the polarisation, with a control signal flat, not every such curve was filed as active; inconclusive means small, poorly fitted or top-dose-only effect, or effect the other way, or a change in a side signal; inactive means no such curve, though single readings can be large or run the other way; the % refers to the polarisation
Target sequence (Q13526 whole entry, looked up): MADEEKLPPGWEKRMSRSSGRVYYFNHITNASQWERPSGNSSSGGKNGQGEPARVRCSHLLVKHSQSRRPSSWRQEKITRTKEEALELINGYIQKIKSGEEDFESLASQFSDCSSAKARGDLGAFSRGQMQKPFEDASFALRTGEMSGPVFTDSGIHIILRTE
Vif-A3G inh – Vif-A3G binding inhibition. HeLa A3G-eYFP + Vif (tagged APOBEC3G with the HIV-1 protein that degrades it), YFP fluorescence, overnight. AID 602310. Potency, µM (series often up to 46.1 µM), hits mostly inhibitors. actives 0.076% (n = 410,000). Q9HC16; further: nearly all actives have a fitted effect of over 60% in size
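HeLa cells stably expressing Vif and C-terminally eYFP-tagged A3G, seeded overnight at 37 deg C, then exposed to compound by pintool overnight at 37 deg C. Rise in yellow fluorescence (Ex 488/Em 500-530, Acumen) marks blocked Vif-driven A3G degradation.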
Resorufin autofl – autofluorescence interference, mutant IDH1 hit counter-screen; shares compounds with IDH1 R132H inh; Resorufin detection reagent fluorescence interference, cell-free; inhibition of signal, % at 51.2 µM; 750 tested, under 10 active; AID 623980
IDH1 WT – selectivity of mutant IDH1 inhibitors: human wild-type IDH1 | Potency, µM (titrated, usually from 115 µM), usual class: inhibitors | shares compounds with IDH1 R132H inh | actives 9% (n = 750) | WT IDH1 enzyme, NADPH diaphorase/resazurin fluorescence; further: nearly all actives have a fitted effect of over 55% in size
Target sequence (O75874 whole entry, looked up): as the sequence (O75874 whole entry R132H, stated change not applied) above, with H132R counted along it
IDH1 R132H conf – inhibits human mutant IDH1 enzyme in cherrypick confirmation; shares compounds with IDH1 R132H inh; IDH1 R132H enzyme, NADPH diaphorase/resazurin fluorescence; Potency, µM (series often up to 76.6 µM), most hits filed as inhibitors; actives 83% (n = 750); further: nearly all actives have a fitted effect of over 50% in size
Numbers stand for hits; – = inactive; ? = inconclusive; · = no result given. Unless noted, the call rests on the fitted dose curve; in most records, active means well fitted curve in the direction sought with a large enough effect; inconclusive means small, poorly fitted or top-dose-only effect, or another doubt; inactive means no such curve, though single readings can be large; an effect the other way counts as inactive or inconclusive.

SMILES	Vif-A3F inh	IDH1 R132H inh	Tb PGK inh	LDHA inh	Pin1 inhibitor	Vif-A3G inh	Resorufin autofl	IDH1 WT	IDH1 R132H conf
COc1ccc(-c2cc(NC(=O)c3ccco3)n(C3CCS(=O)(=O)C3)n2)cc1 (configuration not stated)	·	·	·	–	·	·	·	·	·
CC(=O)c1ccc(S(=O)(=O)N2CCCC2c2cccn2C)cc1 (configuration not stated)	·	·	·	–	·	·	·	·	·
CCCCOc1ccc(/C=N/NC(=S)Nc2cccc(C)c2C)cc1	–	?	–	–	?	–	–	–	11µM
CCOc1ccc2c(c1)/C(=C(\C(Cl)=C(Cl)Cl)[N+](=O)[O-])N2	?	–	–	–	?	?	·	·	·
CCC(=O)N/N=C(\C)CC(=O)Nc1ccc(F)cc1	–	–	–	–	–	–	·	·	·
COc1cccc(C(C(=O)NC2CCCCC2)N(C(=O)c2cccs2)c2ccc3c(c2)OCO3)c1 (configuration not stated)	–	?	–	–	–	–	–	–	–
CCc1cccc(C)c1-n1nnnc1C(C)(CC)Nc1ccc2c(c1)OCCO2 (configuration not stated)	·	·	·	–	·	·	·	·	·
Nc1nc(Cl)nc(Nc2cccc(Cl)c2)c1[N+](=O)[O-]	·	·	·	–	·	·	·	·	·
CC(C)/C=C1\CC/C(=C\c2ccc(N(C)C)cc2)C1=O	?	–	–	–	?	–	·	·	·
CN1CCc2nc3sc(C(=O)c4ccc(Cl)cc4)c(N)c3cc2C1	·	·	·	–	·	·	·	·	·
CCOC(=O)N1CCC2(CC1)C(C#N)=C(N)Oc1n[nH]c(CSc3ccc(C)cc3)c12	–	?	–	–	–	–	–	–	28µM
COc1cc(N(C(=O)Cc2cccs2)C(C(=O)NC2CCCCC2)c2cccc(OC)c2OC)ccc1-n1cnnn1 (configuration not stated)	–	?	–	–	–	–	–	–	?
COc1cc(Br)cc(/C=N/N(CCO)C2=NS(=O)(=O)c3ccccc32)c1OC	–	13µM	–	–	–	–	–	–	25µM
COc1ccc(S(=O)(=O)Nc2cccc(F)c2)cc1C	–	–	–	–	–	–	·	·	·
COc1ccc(S(=O)(=O)Nc2ccc(S(=O)(=O)Nc3ccc(F)cc3)cc2)cc1C	–	?	–	–	–	–	–	–	40µM
Cc1cc(NC(=O)CCC(=O)N(c2ccccc2)C(C(=O)NC2CCCC2)c2ccccc2C)no1 (configuration not stated)	–	37µM	–	–	–	–	–	–	13µM
Cc1ccc(S(=O)(=O)Nc2ccc(S(=O)(=O)Nc3nccs3)cc2)cc1C	–	52µM	–	–	–	–	–	–	45µM
CN1C(=O)N(Cc2coc(-c3cccs3)n2)C(=O)C12CCCCC2	·	·	·	–	·	·	·	·	·
CCC(C)Nc1nc(N)c([N+](=O)[O-])c(Nc2cc(OC)ccc2OC)n1 (configuration not stated)	–	?	–	–	–	–	–	–	28µM
CCO[C@@H]1OC(C(=O)Nc2ccccc2)=C[C@H](c2ccc(C(F)(F)F)cc2)[C@H]1CCCO	–	?	–	–	–	–	–	–	22µM
CCOC(=O)c1ccc(N2C(=O)c3n[nH]c(C)c3C2c2ccc(C(C)C)cc2)cc1 (configuration not stated)	–	–	–	–	–	–	·	·	·
CCCc1noc2c1C(c1cc(Br)ccc1F)C(C#N)=C(N)N2 (configuration not stated)	–	52µM	–	–	–	–	–	–	40µM
CC1=CC(C)(C)N2C(=O)C3(C(C#N)=C(N)Oc4cc(O)ccc43)c3c(C)c(C)cc1c32 (configuration not stated)	–	23µM	–	–	–	–	–	–	20µM
CC1C/C(=C\c2cccnc2)C(=O)/C(=C/c2cccnc2)C1 (configuration not stated)	–	?	–	–	–	?	–	–	45µM
O=C(Nc1ccc(Cc2ccc(NC(=O)Nc3cccnc3)cc2)cc1)Nc1cccnc1	–	–	–	–	·	–	·	·	·
SMILES	Vif-A3F inh	IDH1 R132H inh	Tb PGK inh	LDHA inh	Pin1 inhibitor	Vif-A3G inh	Resorufin autofl	IDH1 WT	IDH1 R132H conf
O=S(=O)(/N=C(/Nc1ccc(Cl)c(S(=O)(=O)Nc2ccccc2Cl)c1)c1ccc(F)cc1)c1ccccc1	–	?	–	–	–	–	–	–	?
Cn1c(=O)c2c(ncn2CCC(=O)N2CCN(Cc3ccccc3)CC2)n(C)c1=O	·	·	·	–	·	·	·	·	·
COc1ccc(N(C(=O)C2COc3ccccc3O2)C(C(=O)NC2CCCCC2)c2ccccc2)cc1OC (configuration not stated)	–	5.2µM	–	–	–	–	–	–	2.8µM
COc1ccccc1-c1noc(CSc2nnc(Cc3ccccc3)n2-c2ccc(C)c(C)c2)n1	–	?	–	–	–	–	–	–	?
O=C(O)C(c1c[nH]c2ccc(Cl)cc12)N1CCN(Cc2ccc(Cl)cc2Cl)CC1 (configuration not stated)	·	·	·	–	·	·	·	·	·
COc1cc2c(-c3ccc(O)cc3)nc3c(c(C)nn3-c3ccccc3)c2cc1OC	–	?	–	–	?	–	–	–	11µM
CC(=O)NC1C(=O)N(CCN2CCOCC2)c2ccc(Cl)cc21 (configuration not stated)	–	41µM	?	–	–	–	–	?	–
CC(=O)Nc1cc(NC(C)=O)cc(C(=O)NCC2CCCCC2)c1	·	·	·	–	·	·	·	·	·
CC(=O)SC1CC(=O)N(c2ccc(C(C)(C)C)cc2)C1=O (configuration not stated)	–	?	–	–	–	–	–	–	22µM
O=C(O)CCn1c(=O)n(CCC(=O)O)c(=O)n(CCC(=O)O)c1=O	–	?	–	–	–	–	–	–	–
Fc1cccc(Oc2ccc(CNc3ncccn3)cn2)c1	·	·	·	–	·	·	·	·	·
CC(C)c1noc(-c2ccc(OCC(=O)NCc3cc(F)cc(F)c3)cc2)n1	·	·	·	–	·	·	·	·	·
Cc1cc(NC(=O)CCC(=O)N(c2ccccc2C)C(C(=O)NC2CCCC2)c2ccccc2)no1 (configuration not stated)	–	?	–	–	–	–	–	–	25µM
CC(=O)[C@@]1(O)CC[C@H]2[C@@H]3C[C@H](C)C4=CC(=O)CC[C@]4(C)[C@H]3CC[C@@]21C	–	–	–	–	–	–	·	·	·
CCCCC(C(=O)NC1CCCC1)N(C(=O)c1snc(C(N)=O)c1N)c1ccc(C)cc1 (configuration not stated)	–	?	–	–	–	–	–	–	?
Cc1cc2oc(=O)cc(CN3CCCCCC3)c2cc1Cl	·	·	·	–	·	·	·	·	·
